IL1B secr inh: blocks inflammasome-driven IL-1 beta release | THP-1 LPS/ATP IL-1B secretion, AlphaLISA, 16 h; hits give low values | AID 743279 | 360,000 tested, 4.7% active | activity change, % at 57.5 µM; in the data active = activity change below about -50%; inconclusive = mostly about -30% to -49%
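THP-1 cells pretreated 1 hr with compounds (up to 57.5 uM final), then stimulated with LPS (250 ng/mL final) plus ATP (1.25 mM final); secreted IL-1B measured by AlphaLISA after 16 hr, decreased signal indicating inhibition.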
ELG1 repair inh: blocks ELG1-dependent DNA repair in HEK293T cells. HEK293T ELG1-luciferase reporter, luminescence, 16 h; DNA damage induced by 5-fluorouridine. Potency, µM (doses to about 46.1 µM), without a hit: at the highest dose activity change, negative = inhibition, actives largely listed as inhibitors. 330,000 tested, 2.3% active. AID 504467; also: potency is read from the fitted curve at half-maximal effect; nearly all actives have a fitted effect of over 55% in size
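Quantitative HTS, concentration-response format. 2,000 cells/well co-treated with 5-fluorouridine and compound, 16 hr in 5% CO2 at 37 °C; ONE-Glo luminescence read after 30 min.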
DT40 TDP1 CPT: DT40-hTDP1 cell growth loss with CPT; chicken DT40 Tdp1-/-;hTDP1 cells + 20 nM CPT, ATP luminescence, 48 h; 420,000 tested, 12% active; Potency, µM (series often up to 46.2 µM), for the others: top-dose activity change, negative = growth inhibition, most hits filed as inhibitors; AID 686979; also: potency is read from the fitted curve at half-maximal effect; nearly all actives have a fitted effect of over 55% in size
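Chicken DT40 Tdp1-/- cells stably complemented with human TDP1 were seeded at 400 cells/well in medium containing 20 nM camptothecin, exposed to pin-transferred compounds, and grown at 37 °C for at least 48 hr. Viability was read as ATP luminescence.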
VP16 counter: inhibits Gal4-VP16 luciferase reporter, ROR gamma counter-screen. Drosophila S2 Gal4-VP16 UAS-luciferase, luminescence, 20 h. 310,000 tested, 3.5% active. AID 2546. Potency, µM (top dose mostly 53.6 µM), for the others: at the highest dose activity, negative = inhibition, most hits filed as inhibitors;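 also: Gal4-VP16 expression switched on by copper sulfate through the metallothionein promoter; potency is read from the fitted curve at half-maximal effect; nearly all actives have a fitted effect of over 50% in size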
RORgamma inh: inhibitors of mouse ROR gamma transcriptional activity | Drosophila S2 Gal4-RORgamma UAS-luciferase reporter, 20 h | Potency, µM (doses to about 53.6 µM), for inactives: at the top dose activity change, negative = inhibition, most hits filed as inhibitors | 310,000 tested, 5.4% active; also: potency is read from the fitted curve at half-maximal effect; nearly all actives have a fitted effect of over 60% in size
Target sequence (P51450 whole entry, looked up, the tested form may be a part): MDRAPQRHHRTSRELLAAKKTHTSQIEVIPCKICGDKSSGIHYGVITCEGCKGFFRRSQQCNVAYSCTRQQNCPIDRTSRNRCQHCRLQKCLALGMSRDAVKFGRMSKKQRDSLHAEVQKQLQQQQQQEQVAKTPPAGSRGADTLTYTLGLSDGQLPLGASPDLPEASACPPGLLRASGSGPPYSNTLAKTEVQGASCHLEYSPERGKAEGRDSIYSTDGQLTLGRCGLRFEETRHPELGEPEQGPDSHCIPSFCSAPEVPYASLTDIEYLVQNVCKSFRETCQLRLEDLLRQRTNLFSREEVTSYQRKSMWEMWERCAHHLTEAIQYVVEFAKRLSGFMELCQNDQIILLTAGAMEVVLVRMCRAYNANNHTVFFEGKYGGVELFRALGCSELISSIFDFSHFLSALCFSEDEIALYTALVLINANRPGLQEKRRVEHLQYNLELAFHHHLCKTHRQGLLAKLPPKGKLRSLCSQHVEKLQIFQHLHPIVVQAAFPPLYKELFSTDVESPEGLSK
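Stable Schneider cell line, Gal4 DNA-binding domain fused to ROR gamma, UAS-luciferase. Cmpd 1 hr RT → CuSO4 700 uM final → 20 hr RT → luciferase reagent 10 min → luminescence.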
DT40 TDP1 no CPT: qHTS for Inhibitors of human tyrosyl-DNA phosphodiesterase 1 (TDP1): qHTS in cells in absence of CPT. DT40 Tdp1-/- hTDP1 cells, no CPT, ATP luminescence, 48 h. Potency, µM (highest dose often 46.2 µM), for the others: at the top dose activity change, negative = growth inhibition, usual class: inhibitors. 420,000 tested, 15% active. AID 686978, 2013; also: potency is read from the fitted curve at half-maximal effect; nearly all actives have a fitted effect of over 55% in size
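Luminescent ATP content (CellTiter-Glo) served as the growth readout. Knockout chicken DT40 cells expressing human TDP1 were exposed to compounds without camptothecin for a minimum 48 hr at 37 °C.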
* marks the source's active call; other numbers are inactive results. The list is not random: actives were taken first. Their share in the collection is about 21%. Unless noted, calls follow the shape of the dose curve; as a rule, active = well fitted curve in the direction sought with a large enough effect; inconclusive = small, poorly fitted or top-dose-only effect, or another doubt; inactive = no such curve, though single readings can be large; an effect the other way counts as inactive or inconclusive. % is scaled to controls: 0 for no effect and ±100 for the full control effect.

How did COc1ccc(Br)cc1CNc1ccc(O)cc1 do in these assays?
IL1B secr inh: -95*; ELG1 repair inh: inconclusive; DT40 TDP1 CPT: inconclusive; VP16 counter: inconclusive; RORgamma inh: 8.9µM*; DT40 TDP1 no CPT: inconclusive

What do the screens show for `COC(=O)c1c(Oc2ccc(C(C)=O)cc2)nnc(-c2ccccc2)c1-c1ccccc1`?
DT40 TDP1 CPT: 18µM*; DT40 TDP1 no CPT: inconclusive

How did Cc1ccc(C(c2nnnn2Cc2ccccc2)N2CCN(Cc3ccccc3)CC2)cc1 (stereo not drawn) do in these assays?
IL1B secr inh: inconclusive; ELG1 repair inh: -16%; DT40 TDP1 CPT: inconclusive; VP16 counter: -8%; RORgamma inh: 5%; DT40 TDP1 no CPT: 16µM*

Results for Cc1nn(-c2ccc(F)cc2)c2nc(N)c(C#N)c(-c3ccc(O)c(O)c3)c12 ?
IL1B secr inh: -7; ELG1 repair inh: -26%; DT40 TDP1 CPT: 16µM*; VP16 counter: -9%; RORgamma inh: -2%; DT40 TDP1 no CPT: 23µM*

Results for CCC1CCCCN1CCCNC(=O)c1c(O)nc2cc(C)ccn2c1=O (stereo not drawn) ?
IL1B secr inh: -16; ELG1 repair inh: 0%; DT40 TDP1 CPT: 3%; VP16 counter: 7%; RORgamma inh: -8%; DT40 TDP1 no CPT: inconclusive

Results for NNC(=S)Nc1ccc(C(F)(F)F)cc1Cl ?
IL1B secr inh: 21; ELG1 repair inh: 16%; DT40 TDP1 CPT: inconclusive; VP16 counter: inconclusive; RORgamma inh: 11µM*; DT40 TDP1 no CPT: -11%

What do the screens show for `CN(Cc1cccc(F)c1)C(=O)C1CC(=O)N(Cc2ccco2)C1` (stereo not drawn)?
IL1B secr inh: 15; DT40 TDP1 CPT: -1%; DT40 TDP1 no CPT: -22%

What do the screens show for `CCN(CC)S(=O)(=O)c1cccc(-c2nnc(SCC(=O)c3cc(C)n(C4CC4)c3C)o2)c1`?
IL1B secr inh: 6; ELG1 repair inh: inconclusive; DT40 TDP1 CPT: inconclusive; VP16 counter: 17%; RORgamma inh: 7%; DT40 TDP1 no CPT: 16µM*

What do the screens show for `COc1cc(/C=C/CNC[C@H]2O[C@@H](n3ccc(=O)[nH]c3=O)[C@H](O)[C@@H]2O)ccc1O`?
IL1B secr inh: 35; DT40 TDP1 CPT: 4%; DT40 TDP1 no CPT: -1%

Results for O=C(CSc1ccc([N+](=O)[O-])cc1)Nc1nnc(C2CC2)s1 ?
IL1B secr inh: 9; ELG1 repair inh: 22%; DT40 TDP1 CPT: -2%; DT40 TDP1 no CPT: -20%

How did O=C(Nc1ccncc1)c1cc(-c2cccc(Br)c2)nc2ccccc12 do in these assays?
IL1B secr inh: -78*; ELG1 repair inh: inconclusive; DT40 TDP1 CPT: inconclusive; DT40 TDP1 no CPT: inconclusive

How did CCN(CC)S(=O)(=O)c1cccc(-c2nnc(SCCCC(=O)c3ccc(F)cc3)o2)c1 do in these assays?
IL1B secr inh: 28; ELG1 repair inh: 16µM*; DT40 TDP1 CPT: inconclusive; VP16 counter: -19%; RORgamma inh: inconclusive; DT40 TDP1 no CPT: inconclusive

What do the screens show for `CCc1ccc(NC(=O)C2CCN(S(=O)(=O)c3c(C)noc3/C=C\c3ccc(OC)cc3)CC2)cc1`?
DT40 TDP1 CPT: 8.2µM*; DT40 TDP1 no CPT: 5.2µM*

What do the screens show for `CCCCN(C)CCNC(=O)c1ccc(Cn2c(=S)[nH]c3ccc(Br)cc3c2=O)cc1`?
IL1B secr inh: 0; ELG1 repair inh: 24%; DT40 TDP1 CPT: 26µM*; VP16 counter: inconclusive; RORgamma inh: inconclusive; DT40 TDP1 no CPT: inconclusive

Results for Cc1ccc(SCC(=O)N2CCOCC2)cc1 ?
IL1B secr inh: -8; ELG1 repair inh: inconclusive; DT40 TDP1 CPT: -15%; VP16 counter: -2%; RORgamma inh: 12%; DT40 TDP1 no CPT: -17%
